The campaign covered roughly 1,000 compounds. Fewer than 10 were called active. A selection follows. Potency and affinity values are given separately. Unmarked numbers belong to inactive results.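 Rule for the calls: active = fitted half-maximal concentration no higher than twice the top valid tested dose, with signal falling; inconclusive = flat curve with 30 to 70% inhibition, or poor fit; inactive = the rest.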
Target: Golgi-associated PDZ and coiled-coil motif-containing protein (Homo sapiens) (UniProt Q9HD26)
Test: blockers of CAL PDZ–TMR peptide complex – biochemical, fluorescence polarization, untagged CAL PDZ, cherry-pick, set 2, dose response (AID 602254);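 note: 0% = DMSO neutral control and -100% = unlabeled peptide PRC23 positive control; more negative means stronger blocking of peptide binding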
Details: Purified CAL PDZ; series mostly up to 60 µM; activity change, negative = inhibition: at the top concentration

Structure (SMILES)	activity change, negative = inhibition [%]
C=CCNC(=S)NNC(=O)c1ccc(C)c(Cl)c1	0.039
Cc1ccc(S(=O)(=O)c2nc(NN(C)C)sc2Cl)cc1	-1.6
CC(=O)c1cccc(CN2CCN(CC=C(C)C)C(CCO)C2)c1 (stereo unspecified)	-0.044
CC1CCN(C(=O)CNC(=O)c2ccc(Cl)cc2Cl)CC1	-2.7
CCn1nnc(NC(=O)Cc2ccc(Cl)cc2)n1	-0.719
O=C(Nc1cccc(-n2cnnn2)c1)c1ccc(OC(F)(F)F)cc1	2.59
O=C(c1cc(COc2ccccc2)on1)N1CCCC(CN2CCOCC2)C1 (stereo unspecified)	2.19
CC(C)(C)n1ncc2c(=O)n(Cc3ccc(Cl)c(Cl)c3)cnc21	-3.02
CSc1ccccc1OCc1cc(C(=O)N2CCN(c3ccccc3)CC2C)no1 (stereo unspecified)	-4.89
COc1cc(C(=O)NNC(=O)c2ccc3c(c2)OCCO3)cc(OC)c1OC	3.06
COc1cc(S(=O)(=O)Nc2ccc(C(=O)NCC(=O)O)cc2)ccc1NC(C)=O	-0.599
O=C(N/N=C/c1cccnc1)c1[nH]ncc1Br	-2.47
CCOC(=O)c1ccc(NC(=O)C2CCCO2)cc1 (stereo unspecified)	5.12
CC(=O)c1cccc(NC(=O)CCNC(=O)c2cccc(C)c2)c1	-1.3
COc1cc(OC)c(C(=O)NCc2ccc3c(c2)OCO3)cc1OC	1.28
CC1CC(C)CN(C(=O)CCn2c(=O)oc3ccccc32)C1 (stereo unspecified)	2.08
Cc1ccc(CNS(=O)(=O)c2ccc(C(F)(F)F)cc2)n1C	-2.84
Cc1ccc2nc(N3CCN(Cc4nnnn4C4CCCC4)CC3)c(C#N)cc2c1	2.55
Cc1ccc(Cn2c(=O)n(CCC(=O)NCc3ccc4c(c3)OCO4)c(=O)c3ccccc32)cc1	-1.22
Cc1ccc2c(c1)N(CC(=O)Nc1ccccc1F)C(=O)CO2	0.409
CC(C)(C)OC(=O)N1CCC(NC(=O)c2[nH]cnc2C(=O)Nc2cccc(Cl)c2)CC1	0.132
COC(=O)c1ccc(OCC(O)CN2CCc3cc(OC)c(OC)cc3C2c2ccccc2)cc1 (stereo unspecified)	2.58
COc1ccccc1OCC(O)Cn1nc(C)cc1C (stereo unspecified)	0.574
O=C(O)c1ccccc1CSc1nnnn1-c1ccccc1	0.49

Structure (SMILES)	activity change, negative = inhibition [%]
CC(C)c1ccc(NC2CCCN(C(=O)c3ccnn3C)C2)cc1 (stereo unspecified)	-3.14
c1ccc(-c2ccccc2OCCOCCN2CCc3ccccc3C2)cc1	-1.05
CCOc1ccccc1C(=O)NCC(=O)OCc1csc(CC(=O)Nc2ccc(C)cc2)n1	-1.29
CCCn1nnc(NC(=O)c2ccc3c(c2)OCO3)n1	2.04
CC(=O)n1nc(-c2ccccc2)nc1NCc1cccs1	1.06
C/C(=N\OC(=O)c1cccc(C(F)(F)F)c1)c1sc(-c2ccccc2)nc1C	-4.29
COc1ccccc1-c1c(C)nn2c(N)c(-c3ccccc3)cnc12	-0.491
CC(=O)c1ccc(OCc2cc(C(=O)NCCc3ccc(Cl)cc3)no2)cc1	-0.074
Cc1c(C(=O)N2CCCCC2)c(S(=O)(=O)NCc2ccc(Cl)cc2)c(C)n1C	-4.68
O=C(c1ccc(S(=O)(=O)NCC2CCCO2)cc1)N1CCN(c2ccccc2)CC1 (stereo unspecified)	0.625
O=C(Nc1cccc(C(=O)N2CCCCC2)c1)C1CC1	-0.502
CCCN(CC(=O)Nc1ccccc1C)C(=O)CCCc1c[nH]c2ccccc12	-2.12
O=C(COC(=O)Cc1c(F)cccc1Cl)NC(=O)c1ccccc1	-4.75
Cc1ccccc1C(=O)NN1CCOCC1	1.4
COc1ccc(CN(C)C(=O)CNC(=O)CNC(=O)c2ccc(Cl)cc2Cl)cc1F	0.378
Cc1ccc(NC(=O)c2c(-c3ccccc3)noc2C)nc1	-14.1
Cc1[nH]c2c(C(=O)N3CCCC(CCC(=O)NCc4ccccc4F)C3)cccc2c1C (stereo unspecified)	-0.046
Cc1ccc(C(C)C)cc1OCCn1cncn1	-1.32
COCC(C)N1CCC(Oc2cccc(C(=O)NCCc3ccccc3)c2)CC1 (stereo unspecified)	-1.25
CC(=O)Nc1sc2c(c1C(N)=O)CCC2	2.98
CCOc1ccc(NC(=O)CN(C)S(=O)(=O)c2cccs2)cc1	-3.37
CCCCCN1CSC(=S)N(Cc2ccccc2)C1	-0.886
COc1ccc(/C=N/NC(=O)CNC(=O)c2ccncc2)cc1OC	1.66
O=C(Nc1ccccc1Cl)N1CCN(c2ccc3nnc(-c4ccccc4)n3n2)CC1	9.02

Structure (SMILES)	activity change, negative = inhibition [%]
CC(=O)Nc1ccc(-c2cc(NC(C)=O)n(-c3ccccc3)n2)cc1	-0.873
FC(F)(F)c1ccccc1NC(=S)N1CCCC1	3.04
COc1ccc(S(=O)(=O)N(C(C)=O)c2ccc3oc(=O)sc3c2)cc1	-5.88
CCN(c1ccccc1)S(=O)(=O)c1ccc(C(=O)N2CCN(c3ccccc3)CC2)cc1	-4.12
Cc1cc(C)c(C#N)c(Nc2cccc(C)c2C)n1	3.29
COc1ccc(Br)cc1CNc1ccc2[nH]c(=O)[nH]c2c1	-3.88
Cc1ccc(OCC(=O)N2CCN(C(=O)c3cccs3)CC2)cc1	0.824
COc1ccccc1N(CC(=O)N1CCN(c2ccccc2)CC1)S(=O)(=O)c1ccc(C)cc1	-2.13
O=S(=O)(c1ccccc1)N(CC(O)COc1ccccc1)c1ccccc1 (stereo unspecified)	0.464
CC(C)=C1C(=O)NN(c2cccc(Cl)c2)C1=O	0.379
O=C(c1ccc(-c2ccccc2)cc1)N1CCN(c2ccccn2)CC1	3.69
Cc1cc(Br)ccc1NC(=O)CN1CCN(c2ccccn2)CC1	1.33
COCC(=O)N1CCC(Oc2ccc(C(=O)NCc3cnc(C)cn3)cc2)CC1	-0.601
Cc1ccc(S(=O)(=O)N(C)C)cc1NC(=S)N1CCc2ccccc21	0.484
C/C(CC(=O)Nc1ccc2c(c1)OCCO2)=N\NC(=O)COc1ccc(Cl)c(C)c1	1.27
COc1ccc(C(=O)NCC(=O)NCc2ccncc2)cc1	0.998
Cn1nc(C(=O)Nc2nc(-c3ccccn3)cs2)c2ccccc2c1=O	1.73
Cc1ccsc1C(=O)NNC(=O)c1cccc(S(=O)(=O)N2CCCC2)c1	-2.83
Cc1ccc(C(=O)Nc2cccc(C(=O)N3CCOCC3)c2)cc1Cl	4.43
COc1ccc(OCC(=O)Nc2ccccc2C(=O)N2CCOCC2)cc1	-1.76
O=C(Nc1ccccc1C(=O)O)c1cccc(N2C(=O)c3ccccc3C2=O)c1	3.93
Cc1cccc(OCCCn2c(CO)nc3ccccc32)c1	1.72
O=c1[nH]c2ccccc2cc1CN(CC1CCCO1)S(=O)(=O)c1ccccc1 (stereo unspecified)	1.42
